In the library only some 1.3% were active in any assay of this set; here they are far more common.
ADAM10 inh = inhibits human ADAM10 | inhibition, % at 7 µM | recombinant ADAM10, EDANS/DABCYL FRET peptide cleavage, 3 h | O14672 | 0.62% of 370,000 active;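 active means inhibition above a per-campaign cutoff equal to the mean of compounds falling between control-based bounds plus 3 SD, cut at about 20% in these data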;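 further: 0% = DMSO wells while the 100% control is not disclosed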
ADAM17 inh = inhibitors of human ADAM17. recombinant ADAM17, EDANS/DABCYL FRET peptide cleavage. inhibition, % at 6.95 µM. 0.83% of 370,000 active;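 active means inhibition above the mean of compounds lying between control limits plus 3 SD, set per campaign, cut at about 8.5% in these data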;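 further: 0% = DMSO-only wells as the low control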
NPR2 activator = GC-B (human) receptor activation; P20594; HEK293-GC-B cells, CNP EC30, cGMP TR-FRET; 0% at EC30 CNP, 100% saturating CNP; activation, % at 10 µM; 0.11% of 370,000 active; AID 1920062;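 active means activation at 10 µM reaching about 35% in either raw or pattern-adjusted values, limit read from the data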
NPR1 activator = GC-A (human) enzyme activation; HEK293 GC-A cells, cGMP TR-FRET, EC30 ANP; 0% at EC30 ANP, 100% saturating ANP; activation, % at 10 µM; 0.14% of 370,000 active; in the data active means activation above about 40%
Target sequence (P16066 whole entry, looked up): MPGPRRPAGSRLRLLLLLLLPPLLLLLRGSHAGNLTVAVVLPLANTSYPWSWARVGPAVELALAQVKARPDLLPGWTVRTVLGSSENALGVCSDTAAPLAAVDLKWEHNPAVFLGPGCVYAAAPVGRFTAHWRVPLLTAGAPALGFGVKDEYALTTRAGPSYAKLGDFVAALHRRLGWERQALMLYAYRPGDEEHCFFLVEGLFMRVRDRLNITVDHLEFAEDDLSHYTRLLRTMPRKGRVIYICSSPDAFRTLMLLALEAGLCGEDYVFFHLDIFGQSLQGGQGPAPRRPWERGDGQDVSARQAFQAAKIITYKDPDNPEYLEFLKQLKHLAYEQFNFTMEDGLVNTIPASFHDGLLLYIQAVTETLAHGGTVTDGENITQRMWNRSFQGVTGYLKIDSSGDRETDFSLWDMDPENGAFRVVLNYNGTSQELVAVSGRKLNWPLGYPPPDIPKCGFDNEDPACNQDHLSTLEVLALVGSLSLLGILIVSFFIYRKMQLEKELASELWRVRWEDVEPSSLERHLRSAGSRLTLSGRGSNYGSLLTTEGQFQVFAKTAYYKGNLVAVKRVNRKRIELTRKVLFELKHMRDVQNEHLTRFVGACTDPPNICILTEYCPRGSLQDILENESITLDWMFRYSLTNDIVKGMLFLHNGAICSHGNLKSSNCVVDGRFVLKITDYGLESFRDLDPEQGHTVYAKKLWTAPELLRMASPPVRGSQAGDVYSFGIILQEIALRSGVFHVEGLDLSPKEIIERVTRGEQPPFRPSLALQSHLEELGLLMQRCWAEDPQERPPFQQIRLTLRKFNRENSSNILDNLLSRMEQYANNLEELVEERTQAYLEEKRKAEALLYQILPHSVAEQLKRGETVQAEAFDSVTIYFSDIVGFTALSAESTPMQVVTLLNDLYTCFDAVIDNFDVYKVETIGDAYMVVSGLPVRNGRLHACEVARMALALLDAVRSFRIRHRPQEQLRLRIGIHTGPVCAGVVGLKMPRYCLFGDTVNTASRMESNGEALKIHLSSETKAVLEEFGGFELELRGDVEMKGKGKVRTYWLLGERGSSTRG
ADAM10 counter = inhibits human ADAM10 in ADAM17 exosite counter-screen. recombinant ADAM10, EDANS/DABCYL FRET peptide cleavage, 3 h. inhibition, % at 6.95 µM. 47% of 2,900 active. shares compounds with ADAM17 inh;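 active means mean inhibition over the triplicate runs exceeds the activity threshold set in the earlier primary screen, cut at about 20% in these data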;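 further: 0% = DMSO wells and 100% = marimastat wells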
ADAM17 confirm = confirmation of inhibitors of human ADAM17; shares compounds with ADAM17 inh; recombinant ADAM17, EDANS/DABCYL QFRET peptide cleavage; inhibition, % at 6.95 µM; 65% of 2,900 active;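 active means mean inhibition across replicates above the hit cutoff set in the primary screen, cut at about 8.5% in these data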;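 further: 0% = DMSO wells and 100% = marimastat wells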
* hit, by the source's call; nt = no result given.

SMILES	ADAM10 inh	ADAM17 inh	NPR2 activator	NPR1 activator	ADAM10 counter	ADAM17 confirm
COc1ccc(-c2csc(C(C)(O)c3cccc(OC)c3)n2)cc1 (centres undefined)	2	0	0	1	nt	nt
CCOC(=O)c1c(C)[nH]c(C)c1C(=O)CSc1nc2ccccc2c(=O)n1-c1ccc(F)cc1	19	10*	4	1	22*	15*
CS(=O)(=O)N(Cc1ccco1)CC(O)Cn1c2ccccc2c2ccccc21 (centres undefined)	9	9.9*	-14	-18	4	5
O=S(=O)(c1cccc(Cl)c1)N1CCN(S(=O)(=O)c2ccc3c(c2)OCCO3)CC1	12	10*	2	-1	6	6
COc1cc(OC)cc(-c2cn[nH]c2N)c1	14	9.1*	0	-1	13	13*
COc1ccc(CCN=Cc2c(C)[nH]n(-c3ccc([N+](=O)[O-])cc3)c2=O)cc1OC	-3	-2	0	1	nt	nt
CCCCN(C(=O)c1ccc(NC2CC2)c([N+](=O)[O-])c1)c1c(N)n(CCCC)c(=O)[nH]c1=O	-16	0	0	-2	nt	nt
CC12CCC(C(=O)NC(c3ccccc3)c3ccccc3)(OC1=O)C2(C)C (centres undefined)	12	9.1*	-2	-1	-5	-1
C=CCn1c(SCC(=O)N2CCN(CCO)CC2)nc2sc3c(c2c1=O)CCC3	-1	-2	6	3	nt	nt
CC(C)(C)[C@@H]1COC(=O)[C@H](Cc2ccc(F)cc2)CC/C=C\C[C@H](CC(=O)N(CCO)Cc2ccccc2)C(=O)N1	14	11*	5	1	7	5
Cc1ccc(N(CC(=O)NCc2cccnc2)S(C)(=O)=O)cc1C	13	10*	1	2	0	1
COC(=O)C1=C(C)N=C2SC(C)C(=O)N2C1c1ccc(C(=O)OC)cc1 (centres undefined)	13	3	0	1	nt	nt
COc1cccc(NC(=O)C2(C)CCCN(C(C)C)C2)c1 (centres undefined)	-3	2	1	4	nt	nt
CCC[C@H]1[C@@H](OC(=O)Oc2ccc([N+](=O)[O-])cc2)CC[C@@]23CCCN2C(=O)CCC[C@@H]13	-2	-2	-14	-7	nt	nt
CCOc1ccc(N(CC(=O)Nc2cccc(C)c2)S(C)(=O)=O)cc1	9	9.0*	-1	-3	0	2
Nc1[nH]c(C(=O)c2ccccc2)c(-c2ccccc2C(F)(F)F)c1C(=O)NCCc1c[nH]c2ccccc12	7	9.4*	3	-8	7	5
CN(Cc1ccccc1)C(=O)c1ccc(NC(=O)Cc2cccc(NC(=O)C3CCCN(C(=O)C4CCC4)C3)c2)cc1 (centres undefined)	7	-1	4	0	nt	nt
O=C(Cn1nnc(-c2ccccc2F)n1)OCC(=O)c1ccccc1	-4	-6	-3	5	nt	nt
N#CCCn1nc(-c2ccccc2)cc1Nc1ccccc1NC(=O)C(F)(F)F	-16	-5	1	-1	nt	nt
O=C1CSC(c2ccc(F)cc2)N1c1c(F)cccc1F (centres undefined)	8	2	-4	-6	nt	nt
COc1ccc(Oc2ccc(/C=C/C(=O)c3ccc(O)cc3)cc2[N+](=O)[O-])cc1	16	9.6*	-10	3	38*	22*
Cc1cc(C)nc(NC(=O)C(c2ccccc2)c2ccccc2)n1	-4	8.7*	-8	-11	-6	3
Cc1ccc(/C(CSc2nccn2-c2ncc(C(F)(F)F)cc2Cl)=N\O)cc1	11	15*	-12	-1	5	9.1*
Cc1ccc(S(=O)(=O)Nc2ccccc2CNc2ccccn2)cc1	14	8.8*	-3	-4	18	10*
CCOC(=O)c1[nH]c2c(c1C)C(=O)CC(c1ccc(F)cc1)C2 (centres undefined)	-4	0	-12	-1	nt	nt
Cc1c(C(=O)N2CC3(CC(c4cccc(NC(=O)CC(c5ccccc5)c5ccccc5)c4)=NO3)C[C@@H]2C(N)=O)cc([N+](=O)[O-])cc1[N+](=O)[O-] (some centres undefined)	19	11*	5	1	34*	19*
CN(C)c1ccc(/C=C2\SC(=S)N(Nc3ncc(C(F)(F)F)cc3Cl)C2=O)cc1	-2	0	-2	-1	nt	nt

Compound activity deposited in PubChem BioAssay by several laboratories.
